Measurements as given in PubChem BioAssay (EPA / NIEHS).
Results filed as inconclusive are left out. Calls of active or inactive are those of the source. Rule for the calls: active = hit-call score of the fitted dose curve at least 0.9, where 1 is the maximum; inconclusive = response in the unintended direction; inactive = score below 0.9.

Assays:
[1] = target: Muscarinic acetylcholine receptor M3 (Homo sapiens) (UniProt P20309); assay: NVS_GPCR_hM3: NovaScreen (NVS) G Protein-Coupled Receptor Assay for human Muscarinic, M3 Receptor (AID 2283272)
Procedure, shortened: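 Radioligand displacement binding on human M3 receptor in CHO-derived membranes, 1 h incubation, filter-based scintillation counting. Primary screen in duplicate at 25 uM; actives followed up in concentration series; loss of signal versus DMSO.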

[2] = target: Neuropeptide Y receptor type 2 (Homo sapiens) (UniProt P49146); assay: NVS_GPCR_hNPY2: NovaScreen (NVS) G Protein-Coupled Receptor Assay for human Neuropeptide Receptor Y2 (NPY2) (AID 2283277)
Procedure, shortened: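 Chemicals were first tested in duplicate at 25 uM, then actives in singleton concentration series to 50 uM. Tracer binding to SK-N-MC-derived protein measured cell-free after 1 h via filter scintillation; signal loss relative to DMSO.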

[3] = target: Muscarinic acetylcholine receptor M2 (Homo sapiens) (UniProt P08172); assay: NVS_GPCR_hM2: NovaScreen (NVS) G Protein-Coupled Receptor Assay for human Muscarinic, M2 Receptor (AID 2283273)
Procedure, shortened: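 Radioligand competition binding, cell-free, receptor from CHO; 1 h incubation; scintillation detection. Primary testing at 25 uM in duplicate.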

[4] = target: human Neuropeptide Receptor Y1 (NPY1), NPY1R (gene 4886) (UniProt P25929); assay: NVS_GPCR_hNPY1: NovaScreen (NVS) G Protein-Coupled Receptor Assay for human Neuropeptide Receptor Y1 (NPY1) (AID 2283276)
Procedure, shortened: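 Displacement of specific radioligand from NPY1 receptor of SK-N-MC origin, read by filtration and scintillation after 1 h. Compounds first tested at 25 uM in duplicate, then actives in concentration series; signal loss relative to DMSO.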

[5] = target: human Opioid Receptor Mu (Opiate Mu), OPRM1 (gene 4988) (UniProt P35372); assay: NVS_GPCR_hOpiate_mu: NovaScreen (NVS) G Protein-Coupled Receptor Assay for human Opioid Receptor Mu (Opiate Mu) (AID 2283290);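 note: hits lower bound tracer signal versus DMSO meaning displacement of the ligand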
Procedure, shortened: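 Here, radioligand binding to CHO-extracted receptor was measured after 2.5 h using filter-based scintillation detection. Initial single-concentration screening used 25 uM in duplicate with plate controls; confirmed actives went to concentration-response testing.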

[6] = target: guinea pig Bradykinin Receptor B2 (BK2), BDKRB2 (gene 100135486) (UniProt O70526); assay: NVS_GPCR_gBK2: NovaScreen (NVS) G Protein-Coupled Receptor Assay for guinea pig Bradykinin Receptor B2 (BK2) (AID 2283292)
Procedure, shortened: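 Guinea pig ileum membrane preparation incubated 1 h with radioligand and test chemical; bound counts measured after filtration. Primary duplicate screening at 25 uM, then singleton concentration series with a 50 uM top dose; DMSO as baseline.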

[7] = target: human Muscarinic, M4 Receptor, CHRM4 (gene 1132) (UniProt P08173); assay: NVS_GPCR_hM4: NovaScreen (NVS) G Protein-Coupled Receptor Assay for human Muscarinic, M4 Receptor (AID 2283274)
Procedure, shortened: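 Filter-based scintillation counting of radioligand bound to CHO-expressed human M4 preparations after 1 h; loss of signal fitted versus DMSO. Initial duplicate testing at 25 uM, concentration-response follow-up for actives.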

[8] = target: human Thromboxane A2 Receptor (TXA2), TBXA2R (gene 6915) (UniProt P21731); assay: NVS_GPCR_hTXA2: NovaScreen (NVS) G Protein-Coupled Receptor Assay for human Thromboxane A2 Receptor (TXA2) (AID 2283282);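 note: actives reduce bound radioligand signal relative to DMSO baseline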
Procedure, shortened: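 Biochem binding, human platelets, cell-free; competitive radioligand displacement; 1 h; filter radiodetection. 25 uM duplicate primary, conc. series secondary; DMSO neg. ctrl.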

[9] = target: mouse Cholecystokinin, CCK1 Receptor (CCKA), Cckar (gene 12425) (UniProt O08786); assay: NVS_GPCR_mCCKAPeripheral: NovaScreen (NVS) G Protein-Coupled Receptor Assay for mouse Cholecystokinin, CCK1 Receptor (CCKA) (AID 2283285)
Procedure, shortened: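 Chemicals were first screened in duplicate at 25 uM, with those meeting threshold (e.g., 30% inhibition) retested in singleton concentration series to 50 uM maximum. Binding of radioligand to mouse pancreatic membranes was read after 2 h by filtration and scintillation counting.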

[10] = tested on: rabbit Platelet Activating Factor Receptor (PAF), gene 100354046; assay: NVS_GPCR_rabPAF: NovaScreen (NVS) G Protein-Coupled Receptor Assay for rabbit Platelet Activating Factor Receptor (PAF) (AID 2283287)
Procedure, shortened: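 Rabbit platelet membrane preparation; radioligand displacement read by filter-based scintillation counting 1 h after dosing, loss of signal versus DMSO. Primary screen in duplicate at 25 uM, actives followed up in concentration series.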

[11] = target: human Opioid Receptor Delta 1 (Opiate D1), OPRD1 (gene 4985) (UniProt P41143); assay: NVS_GPCR_hOpiate_D1: NovaScreen (NVS) G Protein-Coupled Receptor Assay for human Opioid Receptor Delta 1 (Opiate D1) (AID 2283280)
Procedure, shortened: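 Membrane preparations from CHO cells bearing the human receptor were incubated 1 h with test chemical, and bound radioligand was counted after filtration. Actives from 25 uM duplicate screening were retested in concentration-response.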

[12] = target: Muscarinic acetylcholine receptor M1 (Homo sapiens) (UniProt P11229); assay: NVS_GPCR_hM1: NovaScreen (NVS) G Protein-Coupled Receptor Assay for human Muscarinic, M1 Receptor (AID 2283270)
Procedure, shortened: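 Actives from a duplicate 25 uM single-point screen were retested in concentration series. Binding measured as displacement of a radioligand from CHO-derived receptor preparation, 1 h incubation, filtration and scintillation counting, analysed as signal loss against DMSO.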

[13] = target: human Neurokinin, NK2 Receptor, TACR2 (gene 6865) (UniProt P21452); assay: NVS_GPCR_hNK2: NovaScreen (NVS) G Protein-Coupled Receptor Assay for human Neurokinin, NK2 Receptor (AID 2283278);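 note: actives reduce bound radioligand signal relative to DMSO baseline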
Procedure, shortened: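 Test chemicals displace a radioligand from receptor prepared from CHO cells in a cell-free format, read after 4 hours by scintillation counting on filters. Screening starts at 25 uM in duplicate, and active chemicals then go to concentration series.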

[14] = target: human Neurotensin Receptor (NTS), NTSR1 (gene 4923) (UniProt P30989); assay: NVS_GPCR_hNTS: NovaScreen (NVS) G Protein-Coupled Receptor Assay for human Neurotensin Receptor (NTS) (AID 2283279)
Procedure, shortened: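 Compounds competed with a radiolabelled ligand for binding to CHO-derived human neurotensin receptor; bound signal counted after filtration, 1 h. Screened first at a single concentration of 25 uM in duplicate, then concentration series to 50 uM maximum for actives.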

[15] = target: human Vasopressin 1A Receptor (V1A), AVPR1A (gene 552) (UniProt P37288); assay: NVS_GPCR_hV1A: NovaScreen (NVS) G Protein-Coupled Receptor Assay for human Vasopressin 1A Receptor (V1A) (AID 2283284)
Procedure, shortened: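 Single-concentration duplicate screen at 25 uM, with concentration-response follow-up (top 50 uM) for actives. The assay measured displacement of a radioligand from human platelet-derived receptor after 1.5 h, detected by filtration and scintillation counting.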

[16] = target: rat Serotonin, 5-Hydroxytryptamine Receptor 1 (5HT1), Non-Selective Binding, Htr1a (gene 24473) (UniProt P19327); assay: NVS_GPCR_r5HT1_NonSelective: NovaScreen (NVS) G Protein-Coupled Receptor Assay for rat Serotonin, 5-Hydroxytryptamine Receptor 1 (5HT1), Non-Selective Binding (AID 2283286)
Procedure, shortened: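 Binding of a radioligand to rat cortex membranes is read by filtration and scintillation counting after 1 h. Compounds were screened at 25 uM in duplicate. Actives were then titrated to a top of 50 uM. DMSO is the baseline.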

[17] = tested on: guinea pig Atrionatriuretic Peptide Receptor A (ANPA), gene 100135578; assay: NVS_GPCR_gANPA: NovaScreen (NVS) G Protein-Coupled Receptor Assay for guinea pig Atrionatriuretic Peptide Receptor A (ANPA) (AID 2283291)
Procedure, shortened: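 Displacement of specific radioligand from guinea pig cerebellum membranes was read by scintillation after 1 h. A duplicate single-point screen at 25 uM was followed by a concentration series up to 50 uM, analysed relative to DMSO.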

Chain of human Muscarinic, M4 Receptor, CHRM4 (gene 1132) (P08173 whole entry, looked up): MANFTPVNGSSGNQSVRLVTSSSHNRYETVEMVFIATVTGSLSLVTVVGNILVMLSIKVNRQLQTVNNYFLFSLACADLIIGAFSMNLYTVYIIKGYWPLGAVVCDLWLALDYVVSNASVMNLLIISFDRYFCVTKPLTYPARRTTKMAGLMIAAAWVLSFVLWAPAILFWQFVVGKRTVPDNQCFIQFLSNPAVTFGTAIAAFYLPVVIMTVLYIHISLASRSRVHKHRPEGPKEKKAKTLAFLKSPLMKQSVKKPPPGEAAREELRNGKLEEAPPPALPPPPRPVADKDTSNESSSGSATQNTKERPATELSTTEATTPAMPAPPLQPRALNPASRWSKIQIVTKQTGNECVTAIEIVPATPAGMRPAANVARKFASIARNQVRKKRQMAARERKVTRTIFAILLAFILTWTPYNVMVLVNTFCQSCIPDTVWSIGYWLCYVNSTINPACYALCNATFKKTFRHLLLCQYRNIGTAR
Chain of Muscarinic acetylcholine receptor M1 (Homo sapiens) (P11229 whole entry, looked up): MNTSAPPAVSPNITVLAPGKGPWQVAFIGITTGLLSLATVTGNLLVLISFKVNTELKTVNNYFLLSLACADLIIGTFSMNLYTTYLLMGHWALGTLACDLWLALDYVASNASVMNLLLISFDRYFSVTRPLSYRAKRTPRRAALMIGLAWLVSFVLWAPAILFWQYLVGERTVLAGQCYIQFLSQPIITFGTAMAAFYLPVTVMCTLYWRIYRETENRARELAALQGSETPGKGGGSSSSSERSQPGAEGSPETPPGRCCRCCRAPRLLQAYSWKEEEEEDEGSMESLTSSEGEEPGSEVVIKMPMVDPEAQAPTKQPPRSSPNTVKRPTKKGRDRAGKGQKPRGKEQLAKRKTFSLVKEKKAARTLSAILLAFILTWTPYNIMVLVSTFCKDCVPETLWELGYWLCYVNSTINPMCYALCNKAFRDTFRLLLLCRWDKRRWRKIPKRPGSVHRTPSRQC
Chain of Muscarinic acetylcholine receptor M3 (Homo sapiens) (P20309 whole entry, looked up): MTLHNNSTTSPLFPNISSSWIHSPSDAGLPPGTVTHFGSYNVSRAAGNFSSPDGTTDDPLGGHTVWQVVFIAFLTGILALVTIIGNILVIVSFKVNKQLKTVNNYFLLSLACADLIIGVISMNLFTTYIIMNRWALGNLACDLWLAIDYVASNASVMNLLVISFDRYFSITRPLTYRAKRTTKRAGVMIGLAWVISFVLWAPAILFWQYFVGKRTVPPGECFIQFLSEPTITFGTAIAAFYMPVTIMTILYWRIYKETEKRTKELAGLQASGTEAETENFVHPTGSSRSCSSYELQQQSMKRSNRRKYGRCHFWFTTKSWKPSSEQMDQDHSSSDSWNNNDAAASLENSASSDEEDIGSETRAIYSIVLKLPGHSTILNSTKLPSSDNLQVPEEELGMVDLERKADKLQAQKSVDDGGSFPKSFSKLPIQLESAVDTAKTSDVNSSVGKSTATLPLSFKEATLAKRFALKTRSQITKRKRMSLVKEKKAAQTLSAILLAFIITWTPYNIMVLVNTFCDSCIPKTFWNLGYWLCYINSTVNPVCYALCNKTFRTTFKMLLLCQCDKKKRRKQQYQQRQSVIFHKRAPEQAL
Chain of human Opioid Receptor Mu (Opiate Mu), OPRM1 (gene 4988) (P35372 whole entry, looked up): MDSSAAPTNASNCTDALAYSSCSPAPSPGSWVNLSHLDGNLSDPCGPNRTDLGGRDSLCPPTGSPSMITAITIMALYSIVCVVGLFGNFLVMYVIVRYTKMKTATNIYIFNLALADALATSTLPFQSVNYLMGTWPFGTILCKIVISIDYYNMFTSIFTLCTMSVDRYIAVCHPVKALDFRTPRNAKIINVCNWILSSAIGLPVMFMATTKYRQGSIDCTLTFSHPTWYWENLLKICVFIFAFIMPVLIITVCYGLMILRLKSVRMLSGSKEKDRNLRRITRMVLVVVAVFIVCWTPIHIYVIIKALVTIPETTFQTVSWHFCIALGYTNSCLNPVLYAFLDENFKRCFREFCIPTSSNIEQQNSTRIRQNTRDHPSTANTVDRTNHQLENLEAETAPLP
Chain of mouse Cholecystokinin, CCK1 Receptor (CCKA), Cckar (gene 12425) (O08786 whole entry, looked up): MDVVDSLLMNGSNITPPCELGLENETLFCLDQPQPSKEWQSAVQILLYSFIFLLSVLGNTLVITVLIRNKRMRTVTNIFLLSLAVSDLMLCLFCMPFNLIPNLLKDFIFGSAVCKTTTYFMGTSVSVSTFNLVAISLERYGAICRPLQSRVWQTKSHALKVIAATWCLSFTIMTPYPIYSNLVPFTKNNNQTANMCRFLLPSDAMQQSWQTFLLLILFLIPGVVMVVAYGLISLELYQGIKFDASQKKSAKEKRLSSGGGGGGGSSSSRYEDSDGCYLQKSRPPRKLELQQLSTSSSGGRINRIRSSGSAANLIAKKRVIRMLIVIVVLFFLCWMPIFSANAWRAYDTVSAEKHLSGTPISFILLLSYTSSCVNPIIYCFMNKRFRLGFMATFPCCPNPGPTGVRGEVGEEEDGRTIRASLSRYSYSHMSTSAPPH
Chain of Muscarinic acetylcholine receptor M2 (Homo sapiens) (P08172 whole entry, looked up): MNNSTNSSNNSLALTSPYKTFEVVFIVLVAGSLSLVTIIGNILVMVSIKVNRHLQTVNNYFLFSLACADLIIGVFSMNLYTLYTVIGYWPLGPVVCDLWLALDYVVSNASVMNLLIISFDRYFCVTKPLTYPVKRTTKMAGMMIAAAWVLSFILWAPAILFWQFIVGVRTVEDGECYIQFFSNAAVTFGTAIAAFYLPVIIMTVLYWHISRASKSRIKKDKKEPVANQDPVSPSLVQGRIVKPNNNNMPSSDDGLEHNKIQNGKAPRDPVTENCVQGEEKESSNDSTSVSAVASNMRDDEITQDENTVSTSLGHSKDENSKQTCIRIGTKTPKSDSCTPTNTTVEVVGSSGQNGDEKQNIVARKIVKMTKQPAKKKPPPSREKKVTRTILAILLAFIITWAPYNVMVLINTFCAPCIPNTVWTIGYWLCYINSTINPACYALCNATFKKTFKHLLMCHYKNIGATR
Chain of human Neurotensin Receptor (NTS), NTSR1 (gene 4923) (P30989 whole entry, looked up): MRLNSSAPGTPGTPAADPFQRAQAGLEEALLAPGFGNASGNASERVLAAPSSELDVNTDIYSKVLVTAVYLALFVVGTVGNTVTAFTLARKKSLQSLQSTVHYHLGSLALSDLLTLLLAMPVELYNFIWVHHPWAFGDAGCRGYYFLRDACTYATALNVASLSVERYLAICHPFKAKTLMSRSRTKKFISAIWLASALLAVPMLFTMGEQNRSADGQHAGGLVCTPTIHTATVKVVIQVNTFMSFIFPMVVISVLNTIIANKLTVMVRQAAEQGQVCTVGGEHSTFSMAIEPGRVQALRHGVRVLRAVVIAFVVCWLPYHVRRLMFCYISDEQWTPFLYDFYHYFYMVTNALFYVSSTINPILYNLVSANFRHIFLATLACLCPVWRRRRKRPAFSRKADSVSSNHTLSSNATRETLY
Chain of human Neurokinin, NK2 Receptor, TACR2 (gene 6865) (P21452 whole entry, looked up): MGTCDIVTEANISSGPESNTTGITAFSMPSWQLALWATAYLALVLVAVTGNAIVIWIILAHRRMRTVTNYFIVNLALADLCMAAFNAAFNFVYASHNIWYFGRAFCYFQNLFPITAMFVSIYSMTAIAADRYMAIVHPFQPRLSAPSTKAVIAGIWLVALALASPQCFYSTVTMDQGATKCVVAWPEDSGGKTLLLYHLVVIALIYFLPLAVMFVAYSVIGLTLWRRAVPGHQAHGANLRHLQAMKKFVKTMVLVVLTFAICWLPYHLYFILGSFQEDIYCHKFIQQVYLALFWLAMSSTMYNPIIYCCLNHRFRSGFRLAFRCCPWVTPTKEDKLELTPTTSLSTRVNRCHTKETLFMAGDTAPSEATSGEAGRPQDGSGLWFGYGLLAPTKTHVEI
Chain of rat Serotonin, 5-Hydroxytryptamine Receptor 1 (5HT1), Non-Selective Binding, Htr1a (gene 24473) (P19327 whole entry, looked up): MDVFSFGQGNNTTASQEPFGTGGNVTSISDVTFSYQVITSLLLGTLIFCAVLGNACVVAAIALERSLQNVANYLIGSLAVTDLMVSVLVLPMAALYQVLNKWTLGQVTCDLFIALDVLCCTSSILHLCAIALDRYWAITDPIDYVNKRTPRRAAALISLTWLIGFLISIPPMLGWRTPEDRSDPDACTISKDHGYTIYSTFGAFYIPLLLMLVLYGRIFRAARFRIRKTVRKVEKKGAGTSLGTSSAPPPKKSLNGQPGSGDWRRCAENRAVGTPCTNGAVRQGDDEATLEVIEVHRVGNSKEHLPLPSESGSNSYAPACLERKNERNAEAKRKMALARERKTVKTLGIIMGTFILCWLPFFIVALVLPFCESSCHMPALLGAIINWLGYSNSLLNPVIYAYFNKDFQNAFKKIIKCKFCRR
Chain of human Thromboxane A2 Receptor (TXA2), TBXA2R (gene 6915) (P21731 whole entry, looked up): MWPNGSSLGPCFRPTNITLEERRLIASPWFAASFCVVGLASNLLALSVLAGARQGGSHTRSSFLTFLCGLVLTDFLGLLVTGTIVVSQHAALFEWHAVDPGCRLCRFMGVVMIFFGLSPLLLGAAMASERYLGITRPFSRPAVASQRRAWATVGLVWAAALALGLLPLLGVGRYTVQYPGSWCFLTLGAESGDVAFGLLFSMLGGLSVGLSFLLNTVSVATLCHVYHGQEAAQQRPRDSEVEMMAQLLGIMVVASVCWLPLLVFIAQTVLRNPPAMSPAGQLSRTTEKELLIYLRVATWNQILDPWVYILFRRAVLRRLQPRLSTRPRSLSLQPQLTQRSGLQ
Chain of Neuropeptide Y receptor type 2 (Homo sapiens) (P49146 whole entry, looked up): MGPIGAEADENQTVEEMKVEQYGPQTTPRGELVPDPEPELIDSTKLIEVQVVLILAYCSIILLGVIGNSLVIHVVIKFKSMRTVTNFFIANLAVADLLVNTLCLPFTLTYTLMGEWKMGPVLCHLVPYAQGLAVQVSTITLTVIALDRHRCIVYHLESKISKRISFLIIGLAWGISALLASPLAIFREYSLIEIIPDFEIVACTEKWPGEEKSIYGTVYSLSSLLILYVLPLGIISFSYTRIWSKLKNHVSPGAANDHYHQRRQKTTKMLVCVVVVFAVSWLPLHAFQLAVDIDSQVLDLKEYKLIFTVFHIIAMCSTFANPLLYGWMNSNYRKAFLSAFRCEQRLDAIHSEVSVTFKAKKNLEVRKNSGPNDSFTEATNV

**Q.** How did the outcome [1] turn out when `CN1COCN(Cc2cnc(Cl)s2)C1=N[N+](=O)[O-]` was run?
**A.** inactive

**Q.** What about the outcome [2] of the same compound?
**A.** inactive

**Q.** For `S=C1NCCN1`, which outcome [3] is on record?
**A.** inactive

**Q.** What about the outcome [4] of the same compound?
**A.** inactive

**Q.** What about the outcome [5] of the same compound?
**A.** inactive

**Q.** And the outcome [6]?
**A.** inactive

**Q.** `FC(F)C(F)(F)OCC(Cn1cncn1)c1ccc(Cl)cc1Cl` (centres undefined) was tested. Which outcome [7] did it give?
**A.** inactive

**Q.** And the outcome [8]?
**A.** inactive

**Q.** What about the AC50 [5] of the same compound?
**A.** 9.52 µM (active)

**Q.** `C[Si](Cn1cncn1)(c1ccc(F)cc1)c1ccc(F)cc1` was tested. Which AC50 [1] did it give?
**A.** 11.6 µM (active)

**Q.** And the outcome [3]?
**A.** inactive

**Q.** What about the AC50 [7] of the same compound?
**A.** 14.4 µM (active)

**Q.** What about the AC50 [9] of the same compound?
**A.** 25 µM (active)

**Q.** And the AC50 [10]?
**A.** 6.38 µM (active)

**Q.** And the AC50 [5]?
**A.** 9.11 µM (active)

**Q.** How did the outcome [11] turn out when `O=C(O)c1cc(Oc2ccc(C(F)(F)F)cc2Cl)ccc1[N+](=O)[O-]` was run?
**A.** inactive

**Q.** Which AC50 [12] does the source give for `CC[C@H](C)[C@H]1O[C@]2(C=C[C@@H]1C)C[C@@H]1C[C@@H](C/C=C(\C)[C@@H](O[C@H]3C[C@H](OC)[C@@H](O[C@H]4C[C@H](OC)[C@@H](NC)[C@H](C)O4)[C@H](C)O3)[C@@H](C)/C=C/C=C3\CO[C@@H]4[C@H](O)C(C)=C[C@@H](C(=O)O1)[C@]34O)O2` here?
**A.** 12.6 µM (active)

**Q.** What about the AC50 [1] of the same compound?
**A.** 10.1 µM (active)

**Q.** What about the AC50 [7] of the same compound?
**A.** 12.9 µM (active)

**Q.** What about the AC50 [4] of the same compound?
**A.** 18.3 µM (active)

**Q.** And the AC50 [13]?
**A.** 8.41 µM (active)

**Q.** What about the AC50 [14] of the same compound?
**A.** 0.00229 µM (active)

**Q.** What about the AC50 [11] of the same compound?
**A.** 15.5 µM (active)

**Q.** And the AC50 [8]?
**A.** 14.5 µM (active)

**Q.** And the outcome [15]?
**A.** inactive

**Q.** And the AC50 [9]?
**A.** 10.4 µM (active)

**Q.** What about the AC50 [5] of the same compound?
**A.** 15 µM (active)

**Q.** What does the source list for `CCCSP(=O)(OCC)Oc1ccc(Br)cc1Cl` (centres undefined)?
**A.** outcome [9]: inactive; AC50 [5]: 4.96 µM (active)

**Q.** Which outcome [12] does the source give for `CCOP(=O)(NC(C)C)Oc1ccc(SC)c(C)c1` (centres undefined) here?
**A.** inactive

**Q.** `CNC(=O)ON=C(C)SC` was tested. Which outcome [10] did it give?
**A.** inactive

**Q.** For `C[N+]1(C)CCCCC1`, which outcome [3] is on record?
**A.** inactive

**Q.** And the outcome [2]?
**A.** inactive

**Q.** For `CCOP(=O)(OCC)Oc1cc(C)nc(C(C)C)n1`, which outcome [16] is on record?
**A.** inactive

**Q.** Which AC50 [13] does the source give for `CC(C)[C@H](C(=O)O[C@H](C#N)c1cccc(Oc2ccccc2)c1)c1ccc(Cl)cc1` here?
**A.** 4.82 µM (active)

**Q.** `C#CCC1=C(C)C(OC(=O)C2C(C=C(C)C)C2(C)C)CC1=O` (centres undefined) was tested. Which AC50 [12] did it give?
**A.** 11 µM (active)

**Q.** What about the AC50 [1] of the same compound?
**A.** 7.59 µM (active)

**Q.** What about the outcome [13] of the same compound?
**A.** inactive

**Q.** And the outcome [9]?
**A.** inactive

**Q.** And the AC50 [10]?
**A.** 10.9 µM (active)

**Q.** And the outcome [17]?
**A.** inactive

**Q.** Which outcome [14] does the source give for `CCCCSP(=O)(SCCCC)SCCCC` here?
**A.** inactive

**Q.** Which results are given for `CCOP(=S)(OCC)Oc1cc(C)nc(C(C)C)n1`?
**A.** outcome [14]: inactive; outcome [16]: inactive
